The first test concerns the target Tumor necrosis factor receptor superfamily member 10B (Homo sapiens) (UniProt O14763). Description: viability loss of caspase-8 NB7 cells with TRAIL – with/without TRAIL, luminescence panel, confirmation (AID 651596). As to conditions: NB7 neuroblastoma + caspase-8, TRAIL sensitization, NB7 Caspase-8, with TRAIL, mean of runs, at 10 µM, stronger effect = higher value.
Chain of Tumor necrosis factor receptor superfamily member 10B (Homo sapiens) (O14763 whole entry, looked up): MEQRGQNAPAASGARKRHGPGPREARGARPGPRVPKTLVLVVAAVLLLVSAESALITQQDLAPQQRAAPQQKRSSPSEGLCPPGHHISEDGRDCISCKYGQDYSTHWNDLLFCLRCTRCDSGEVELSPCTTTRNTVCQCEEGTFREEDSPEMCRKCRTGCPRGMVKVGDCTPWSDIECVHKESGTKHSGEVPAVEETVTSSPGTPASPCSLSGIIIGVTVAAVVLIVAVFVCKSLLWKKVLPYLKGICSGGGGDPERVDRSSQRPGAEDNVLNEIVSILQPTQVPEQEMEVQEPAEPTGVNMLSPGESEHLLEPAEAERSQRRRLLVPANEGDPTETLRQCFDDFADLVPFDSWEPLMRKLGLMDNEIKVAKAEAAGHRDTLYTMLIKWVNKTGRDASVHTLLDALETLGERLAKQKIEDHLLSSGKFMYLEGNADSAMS
As for `Cc1cc(-c2csc3nc[nH]c(=S)c23)cc(C)c1C`, the activity was determined as 79.3%.
For `Cc1cc(C)c(C)c(S(=O)(=O)N2CCN(CC(=O)c3c(N)n(Cc4ccccc4)c(=O)n(C)c3=O)CC2)c1C`, the activity worked out at 76.3%.
On the same count and under the same terms, then `CCCCN(C)C(=O)c1cc2cc3ccc(OC)cc3nc2s1`, with 69.9%.
As to `Nc1nc(N)c2cc(Sc3ccc(Cl)cc3)ccc2n1`, the activity was 70.7%.
As to `CCOC(=O)CSc1nc(-c2ccncc2)ccc1C#N`, the activity came out at 55.8%.
`c1cc(-c2cc3cc(N4CCOCC4)ccc3o2)cs1`: the activity turned out to be 77.3%.
Take `CCc1ccc(-c2cc(C(=O)N/N=C/c3c[nH]c4ccccc34)[nH]n2)cc1`: the activity came out at 41.6%.
For the compound `CC1CCc2cc(F)ccc2N1C(=O)CCl` (stereo not given), the activity was 99.3%.
Consider `O=C(COc1ccc(Cl)cc1Cl)Nc1ccccc1F`, for which the activity worked out at 54.9%.
As to `Cc1cc(Cl)n2c(nc3cc(F)c(F)cc32)c1C#N`, the activity turned out to be 91.7%.
For `Cc1ccc2cc(NC(=O)c3ccccc3)ccc2n1`, the activity worked out at 55%.
Consider `Cc1cccc(NC(=O)CCc2ccc(N3C(N)=NC(N)=NC3(C)C)cc2)c1`, for which the activity is 81.3%.
`Cc1ccc(C(=O)N/C(=C\c2ccc(-c3ccccc3[N+](=O)[O-])o2)C(=O)NCCCN(C)C)cc1`: the activity was found to be 18.7%.
Regarding `COc1cc(/C=C/c2nc3ccccc3c(=O)[nH]2)ccc1OC(F)F`, the activity is 55.6%.
Still for that read-out and setting: then `CCOC(=O)COc1ccc(-c2nnc(-c3ccccc3)o2)cc1`, with 43.2%; and `COC(=O)Cn1c(=O)c(C(=O)CCl)c(N)n(Cc2ccccc2)c1=O`, with 93.6%; and `O=C(NC1CCCCC1)C(c1cccnc1)N(C(=O)CCl)c1ccc(F)cc1` (stereo not given), with 99.2%.
Still for that read-out and setting: then `COC(=O)c1ccccc1NC(=O)c1cc(-c2ccc(O)cc2)on1`, with 15.1%; and `CCN(CC)c1ccc(C(=O)OCc2cc(=O)oc3cc(O)ccc23)cc1`, with 83.8%.
For the compound `O=C(Nc1cccc(Cl)c1)c1nc[nH]c1C(=O)NCCCNC(=O)c1[nH]cnc1C(=O)Nc1cccc(Cl)c1`, the activity was found to be 45.5%.
As for `Cn1cnc([N+](=O)[O-])c1Sc1nc(N)nc2c1ncn2C1CC(O)C(CO)O1` (stereo not given), the activity was 68.8%.
`Cc1onc(-c2c(F)cccc2Cl)c1C(=O)Nc1nc2ccccc2[nH]1`: the activity came out at 31.9%.
As for `Cc1cccc(NC(=O)c2cc3ccccc3c(=O)o2)n1`, the activity was 60.3%.
As to `COc1ccccc1N1CCN(C2=Nc3cccc4cccc2c34)CC1`, the activity is 63.1%.
On to `NC(Cc1ccc(C(F)(F)F)cc1)c1csc(NC(=O)Nc2ccccc2Cc2ccccc2)n1` (stereo not given), for which the activity worked out at 75%.
For `Cc1cccc(-n2ncc3c(N4CCOCC4)ncnc32)c1`, the activity was determined as 85.7%.
Consider `CCC(C)c1ccc(NC(=O)c2ccco2)cc1` (stereo not given), for which the activity worked out at 81.5%.
As for `CCOCc1nc(N)nc(N)c1-c1cccc(Cl)c1`, the activity was 46.8%.
Take `CC1C(=O)NN=C1C(=O)N/N=C\C(Br)=C\c1ccccc1` (stereo not given): the activity came out at 80.2%.
Regarding `Cc1ccc(C(=O)O/N=C(\N)c2ccc(Br)cc2)cc1C`, the activity turned out to be 82.5%.
Still for that read-out and setting: in the case of `C#Cc1ccc([C@H]2C=C(C(=O)Nc3ccccc3)O[C@@H](OCc3ccc(CO)cc3)C2)cc1` it was 92%; in that of `C#Cc1ccc([C@@H]2C=C(C(=O)Nc3ccccc3)O[C@H](OCC)[C@H]2CCCO)cc1`, 90.8%.
Regarding `CCc1cc2c(=O)c(-c3cnn(-c4ccccc4)c3)c(C)oc2cc1OCC(=O)Nc1ccc(F)c(F)c1`, the activity is 37.2%.
Still for that read-out and setting: then `O=[N+]([O-])c1ccc(N2CCN(Cc3ccccc3)CC2)c2c1no[n+]2[O-]`, with 99.2%.
Regarding `CCC(=O)Nc1ccc2oc(-c3cccc(C)c3)nc2c1`, the activity amounted to 57.2%.
In the case of `COc1ccc(-c2csc(NC(=O)C3CCN(c4ncnc5sc(C)c(C)c45)CC3)n2)cc1OC`, the activity came out at 84.3%.
For `COCCNC(=O)c1ccc2c3n(nc2c1)-c1ccccc1CO3`, the activity stood at 67.6%.
As to `O=c1c2[nH]c3ccccc3c2ncn1C1CCCCC1`, the activity stood at 75.2%.
Regarding `CCn1cc(Cl)c(C(=O)Nc2ccc3c(c2)OCCO3)n1`, the activity came out at 39.5%.
On the same count and under the same terms, in the case of `COc1ccc(NC(=O)c2ccc(C)cc2)cc1` it was 66.1%.

Tested on in the next test: not listed separately
Described as above. As to conditions: NB7 neuroblastoma + caspase-8, without TRAIL, NB7 Caspase-8, without TRAIL, mean of runs, at 10 µM.
For `Cc1cc(-c2csc3nc[nH]c(=S)c23)cc(C)c1C`, the activity came to 74.9%.
`Cc1cc(C)c(C)c(S(=O)(=O)N2CCN(CC(=O)c3c(N)n(Cc4ccccc4)c(=O)n(C)c3=O)CC2)c1C`: the activity is 79.4%.
Turning to `CCCCN(C)C(=O)c1cc2cc3ccc(OC)cc3nc2s1`, the activity worked out at 70.3%.
For the compound `Nc1nc(N)c2cc(Sc3ccc(Cl)cc3)ccc2n1`, the activity was 75.5%.
With `CCOC(=O)CSc1nc(-c2ccncc2)ccc1C#N`, the activity was found to be 55.1%.
Turning to `c1cc(-c2cc3cc(N4CCOCC4)ccc3o2)cs1`, the activity was found to be 67.4%.
Regarding `CCc1ccc(-c2cc(C(=O)N/N=C/c3c[nH]c4ccccc34)[nH]n2)cc1`, the activity worked out at 52.2%.
Still for that read-out and setting: in the case of `CC1CCc2cc(F)ccc2N1C(=O)CCl` (stereo not given) it was 98.8%; in that of `O=C(COc1ccc(Cl)cc1Cl)Nc1ccccc1F`, 40.5%; in that of `Cc1cc(Cl)n2c(nc3cc(F)c(F)cc32)c1C#N`, 99.3%.
Take `Cc1ccc2cc(NC(=O)c3ccccc3)ccc2n1`: the activity came out at 43.6%.
Still for that read-out and setting: in the case of `Cc1cccc(NC(=O)CCc2ccc(N3C(N)=NC(N)=NC3(C)C)cc2)c1` it was 80.4%; in that of `Cc1ccc(C(=O)N/C(=C\c2ccc(-c3ccccc3[N+](=O)[O-])o2)C(=O)NCCCN(C)C)cc1`, 31.6%.
Consider `COc1cc(/C=C/c2nc3ccccc3c(=O)[nH]2)ccc1OC(F)F`, for which the activity is 54.7%.
Consider `CCOC(=O)COc1ccc(-c2nnc(-c3ccccc3)o2)cc1`, for which the activity turned out to be 33.8%.
Same read-out and setting: in the case of `COC(=O)Cn1c(=O)c(C(=O)CCl)c(N)n(Cc2ccccc2)c1=O` it was 94.7%; in that of `O=C(NC1CCCCC1)C(c1cccnc1)N(C(=O)CCl)c1ccc(F)cc1` (stereo not given), 98.8%; in that of `COC(=O)c1ccccc1NC(=O)c1cc(-c2ccc(O)cc2)on1`, 27.9%.
In the case of `CCN(CC)c1ccc(C(=O)OCc2cc(=O)oc3cc(O)ccc23)cc1`, the activity was 96%.
`O=C(Nc1cccc(Cl)c1)c1nc[nH]c1C(=O)NCCCNC(=O)c1[nH]cnc1C(=O)Nc1cccc(Cl)c1`: the activity stood at 77.4%.
Consider `Cn1cnc([N+](=O)[O-])c1Sc1nc(N)nc2c1ncn2C1CC(O)C(CO)O1` (stereo not given), for which the activity is 65.6%.
Turning to `Cc1onc(-c2c(F)cccc2Cl)c1C(=O)Nc1nc2ccccc2[nH]1`, the activity worked out at 30.2%.
On to `Cc1cccc(NC(=O)c2cc3ccccc3c(=O)o2)n1`, for which the activity was found to be 68.3%.
As for `COc1ccccc1N1CCN(C2=Nc3cccc4cccc2c34)CC1`, the activity stood at 58.2%.
Turning to `NC(Cc1ccc(C(F)(F)F)cc1)c1csc(NC(=O)Nc2ccccc2Cc2ccccc2)n1` (stereo not given), the activity is 96.2%.
The same measure, in the same setting: then `Cc1cccc(-n2ncc3c(N4CCOCC4)ncnc32)c1`, with 88.5%; and `CCC(C)c1ccc(NC(=O)c2ccco2)cc1` (stereo not given), with 82.8%.
Consider `CCOCc1nc(N)nc(N)c1-c1cccc(Cl)c1`, for which the activity is 61.9%.
Regarding `CC1C(=O)NN=C1C(=O)N/N=C\C(Br)=C\c1ccccc1` (stereo not given), the activity stood at 73.8%.
`Cc1ccc(C(=O)O/N=C(\N)c2ccc(Br)cc2)cc1C`: the activity was determined as 88.2%.
`C#Cc1ccc([C@H]2C=C(C(=O)Nc3ccccc3)O[C@@H](OCc3ccc(CO)cc3)C2)cc1`: the activity came out at 93.4%.
Still for that read-out and setting: in the case of `C#Cc1ccc([C@@H]2C=C(C(=O)Nc3ccccc3)O[C@H](OCC)[C@H]2CCCO)cc1` it was 91.5%; in that of `CCc1cc2c(=O)c(-c3cnn(-c4ccccc4)c3)c(C)oc2cc1OCC(=O)Nc1ccc(F)c(F)c1`, 26.4%; in that of `O=[N+]([O-])c1ccc(N2CCN(Cc3ccccc3)CC2)c2c1no[n+]2[O-]`, 99.1%.
Still for that read-out and setting: in the case of `CCC(=O)Nc1ccc2oc(-c3cccc(C)c3)nc2c1` it was 55.7%.
With `COc1ccc(-c2csc(NC(=O)C3CCN(c4ncnc5sc(C)c(C)c45)CC3)n2)cc1OC`, the activity came out at 62.9%.
As for `COCCNC(=O)c1ccc2c3n(nc2c1)-c1ccccc1CO3`, the activity stood at 82%.
The same measure, in the same setting: in the case of `O=c1c2[nH]c3ccccc3c2ncn1C1CCCCC1` it was 74.8%.
Same read-out and setting: then `CCn1cc(Cl)c(C(=O)Nc2ccc3c(c2)OCCO3)n1`, with 34.1%; and `COc1ccc(NC(=O)c2ccc(C)cc2)cc1`, with 60.3%.
